Compounds without any hit were thinned out: in the full panel of roughly 83,000, 20% have a hit.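 Growth was measured after 48 h exposure to one concentration of compound in 96-well plates. Values under 10 count as active.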 Values without a mark were called inactive. Calls of active or inactive are those of the source.

The results in this text go back to PubChem BioAssay (NCI).

The subject of the first experiment is RPMI-8226 leukemia. As to the kind of experiment: NCI-60 one-dose screen, 48 h (100 = growth as untreated, 0 = no growth, -100 = all killed). Particulars: 10 µM unless noted.
For the molecule `CCOP(=O)(Nc1ccc2c(c1)/C(=N/NC(N)=S)c1ccccc1-2)OCC`, the growth is 93.5%. Turning to `O=C(N/N=C\c1ccc(N(CCCl)CCCl)cc1Cl)c1cccnc1`, the growth was 82.4%. The same measure, in the same setting: under `COC(=O)CCc1c[nH]c2ccc(N(CCCl)CCCl)cc12` stands 86.3%. Take `COc1cc(C=Nc2cccc(C(=O)O)c2)ccc1N(CCCl)CCCl`: the growth was 100%. In the case of `C/C(CC(C)(C)N1CC1)=N\NC(=O)Nc1cccc2ccccc12`, the growth is 72.7%.

In the case of `CCCCNC(c1ccc(Cl)cc1)C(O)c1ccc(Cl)cc1` (stereo not given), the growth was -15.1% (active).

Turning to `O=C(O)CNC(=O)C(Cl)(Cl)Cl`, the growth was 92.3%. On the same count and under the same terms, under `CC1(C)[C@H](O)[C@H](F)C[C@@]2(C)Oc3ccc(C(=O)Nc4ccc5c(c4)NC(=O)C54CCN(CCCCC#N)CC4)cc3C[C@H]12` stands -12.6% (active); under `COC(=O)[C@@H](C)C[C@H](Cc1ccccc1)NC(=O)c1csc([C@@H](C[C@H](C(C)C)N(C)C(=O)[C@@H](NC(=O)[C@H]2CCCCN2C)C(C)C)OC(C)=O)n1`, 8.34% (active). For the molecule `N#CCCNc1ccccc1`, the growth is 95.2%. Take `CCCCCC1(CCBr)C(=O)NC(=O)NC1=O`: the growth was 97.5%. Take `CC[C@H](C)[C@H](NC(=O)[C@H]1CCCCN1C)C(=O)N(C)[C@H](CCc1nc(C(=O)N[C@@H](Cc2ccccc2)C[C@H](C)C(=O)OC)cs1)C(C)C`: the growth is 15.5%. On the same count and under the same terms, under `COC(=O)[C@@H](C)C[C@H](Cc1ccccc1)NC(=O)c1csc([C@@H](C[C@H](C(C)C)N(C)C(=O)[C@@H](NC(=O)[C@H]2CCCCN2C)C(C(F)(F)F)C(F)(F)F)OC(C)=O)n1` stands 11.2%; under `NC(CCl)CCl`, 99.3%; under `[Cl][Hg][n]1c(-c2ccco2)nc2ccccc21`, 92.7%.

Consider `Cc1cc(N(CCCl)CCCl)ccc1C=Nc1ccccc1-c1ccccc1`, for which the growth is 86.7%. Still for that read-out and setting: under `CCC1CN1CCCCN1CC1CC` (stereo not given) stands 102%; under `COC(=O)[C@@H](C)C[C@H](Cc1ccccc1)NC(=O)c1csc([C@@H](C[C@H](C(C)C)N(C)C(=O)[C@@H](NC(=O)C23CC(NC(C)=O)(C2)C3)C2CC2)OC(C)=O)n1`, 12%. Consider `O=[N+]([O-])CC(O)C(Cl)(Cl)Cl` (stereo not given), for which the growth was 71.7%.

Regarding `O=[N+]([O-])c1ccc(OP(=O)(CCl)N(CCCl)CCCl)cc1` (stereo not given), the growth was 104%. As to `CCOc1ccc(/C=C/[N+](=O)[O-])cc1`, the growth is -36.4% (active).

`CN(C)CCCOc1ccc2c(c1)c(C(=O)C(=O)NCCO)cn2Cc1ccccc1`: the growth was 106%. Same read-out and setting: under `O=C(CC1(O)C(=O)Nc2ccc(Cl)cc21)c1ccc(C(=O)NCC2CCC3(CC2)OOC2(CCCCC2)OO3)cc1` (stereo not given) stands -42.4% (active).

In the next experiment the test system is OVCAR-8 ovarian. Described as above. The settings on record: 10 µM unless noted.
As for `Cn1cc(C2=C(c3cn(C4CCN(Cc5ccccn5)CC4)c4ccccc34)C(=O)NC2=O)c2ccccc21`, the growth was 78.8%. In the case of `O=C1OCCC1Br` (stereo not given), the growth is 96.2%. In the case of `CC(CO)NC1CCCCC1` (stereo not given), the growth was 103%. As for `CC[C@H](C)[C@H](NC(=O)C12CC(NC(C)=O)(C1)C2)C(=O)N(C)[C@H](C[C@@H](OC(C)=O)c1nc(C(=O)N[C@@H](Cc2ccccc2)C[C@H](C)C(=O)OC)cs1)C(C)C`, the growth was 17.2%.

Regarding `CC[C@H](C)[C@H](NC(=O)NC(C)(C)C)C(=O)N(C)[C@H](C[C@@H](OC(C)=O)c1nc(C(=O)N[C@@H](Cc2ccccc2)C[C@H](C)C(=O)OC)cs1)C(C)C`, the growth is 18%.

`ClCCN(CCCl)Cc1ccc(Nc2ccnc3cc(Cl)ccc23)cc1`: the growth is 37.9%. Same read-out and setting: under `O=C(N/N=C\c1ccc(N(CCCl)CCCl)cc1)c1cccc([N+](=O)[O-])c1` stands 63.4%; under `O=[N+]([O-])c1c(Br)sc(Br)c1[N+](=O)[O-]`, 5.21% (active). For the molecule `CC12CC(=O)C3(SC#N)C(CCC4=CC(=O)CCC43C)C1CCC2=O` (stereo not given), the growth is 89.6%. On the same count and under the same terms, under `CCn1c2ccccc2c2cc(C(=O)c3ccc(C)c4ccccc34)ccc21` stands 22.8%. As to `COc1ccc([As]=[As]c2ccc(OC)c(NCS(=O)(=O)O)c2)cc1NCS(=O)(=O)O` (stereo not given), the growth was 44%.

Regarding `NC1CC2CCCCC2CC1(O)c1ccccc1` (stereo not given), the growth was 98.6%. Consider `N/C(=N/N=C/c1ccncc1)N[N+](=O)[O-]`, for which the growth was 103%. Regarding `O=C1CCC2(O)[C@@H]3Cc4ccc(O)c5c4[C@]2(CCN3Cc2ccoc2)C1O5` (stereo not given in full), the growth is 102%.

With `CCOP(=O)(Nc1ccc2c(c1)/C(=N/NC(N)=S)c1ccccc1-2)OCC`, the growth was 94.7%. On to `O=C(N/N=C\c1ccc(N(CCCl)CCCl)cc1Cl)c1cccnc1`, for which the growth was 96%.

Take `COC(=O)CCc1c[nH]c2ccc(N(CCCl)CCCl)cc12`: the growth is 56.1%. On the same count and under the same terms, under `COc1cc(C=Nc2cccc(C(=O)O)c2)ccc1N(CCCl)CCCl` stands 95.2%; under `C/C(CC(C)(C)N1CC1)=N\NC(=O)Nc1cccc2ccccc12`, 44.1%. Turning to `CCCCNC(c1ccc(Cl)cc1)C(O)c1ccc(Cl)cc1` (stereo not given), the growth was 49%. For the molecule `O=C(O)CNC(=O)C(Cl)(Cl)Cl`, the growth was 90.3%. For the molecule `CC1(C)[C@H](O)[C@H](F)C[C@@]2(C)Oc3ccc(C(=O)Nc4ccc5c(c4)NC(=O)C54CCN(CCCCC#N)CC4)cc3C[C@H]12`, the growth is 62.5%. In the case of `COC(=O)[C@@H](C)C[C@H](Cc1ccccc1)NC(=O)c1csc([C@@H](C[C@H](C(C)C)N(C)C(=O)[C@@H](NC(=O)[C@H]2CCCCN2C)C(C)C)OC(C)=O)n1`, the growth is 22.7%. The same measure, in the same setting: under `N#CCCNc1ccccc1` stands 114%; under `CCCCCC1(CCBr)C(=O)NC(=O)NC1=O`, 97.3%; under `CC[C@H](C)[C@H](NC(=O)[C@H]1CCCCN1C)C(=O)N(C)[C@H](CCc1nc(C(=O)N[C@@H](Cc2ccccc2)C[C@H](C)C(=O)OC)cs1)C(C)C`, 23.2%.

Turning to `COC(=O)[C@@H](C)C[C@H](Cc1ccccc1)NC(=O)c1csc([C@@H](C[C@H](C(C)C)N(C)C(=O)[C@@H](NC(=O)[C@H]2CCCCN2C)C(C(F)(F)F)C(F)(F)F)OC(C)=O)n1`, the growth was 16.8%.

Consider `NC(CCl)CCl`, for which the growth is 100%.

For `[Cl][Hg][n]1c(-c2ccco2)nc2ccccc21`, the growth is 106%.

On to `Cc1cc(N(CCCl)CCCl)ccc1C=Nc1ccccc1-c1ccccc1`, for which the growth was 74%. With `CCC1CN1CCCCN1CC1CC` (stereo not given), the growth was 101%. As to `COC(=O)[C@@H](C)C[C@H](Cc1ccccc1)NC(=O)c1csc([C@@H](C[C@H](C(C)C)N(C)C(=O)[C@@H](NC(=O)C23CC(NC(C)=O)(C2)C3)C2CC2)OC(C)=O)n1`, the growth is 69.1%. Take `O=[N+]([O-])CC(O)C(Cl)(Cl)Cl` (stereo not given): the growth is 116%. On to `O=[N+]([O-])c1ccc(OP(=O)(CCl)N(CCCl)CCCl)cc1` (stereo not given), for which the growth was 100%. Consider `CCOc1ccc(/C=C/[N+](=O)[O-])cc1`, for which the growth was 101%.

Regarding `CN(C)CCCOc1ccc2c(c1)c(C(=O)C(=O)NCCO)cn2Cc1ccccc1`, the growth is 98.1%. For the molecule `O=C(CC1(O)C(=O)Nc2ccc(Cl)cc21)c1ccc(C(=O)NCC2CCC3(CC2)OOC2(CCCCC2)OO3)cc1` (stereo not given), the growth is 3.83% (active).
